Article PMC12529666, “Dysregulation of AGO2-miRNA dynamics underlies the AGO2-associated Lessel–Kreienkamp syndrome”

B1: GTATTTTG (ssRNA)
RNA 1: GAGUUCUACAGUCCGACGAUCCCAACGUAUUUUGCACCUGGAAUUCUCGGGUGCCAA
RNA 2: UGGAGUGUGACAAUGGUGUUUG
DNA 1: GATCGTCGGACTGTAGAACTC
DNA 2: TTGGCACCCGAGAATTCCA
modifications: constant regions annealed to DNA blockers; guide miR-122 5' phosphate
B2: ATGTTCCG (ssRNA)
RNA 1: GAGUUCUACAGUCCGACGAUCCCAACAUGUUCCGCACCUGGAAUUCUCGGGUGCCAA
RNA 2: UGGAGUGUGACAAUGGUGUUUG
DNA 1: GATCGTCGGACTGTAGAACTC
DNA 2: TTGGCACCCGAGAATTCCA
modifications: constant regions annealed to DNA blockers; guide miR-122 5' phosphate
B3: GTACCCTG (ssRNA)
RNA 1: GAGUUCUACAGUCCGACGAUCCCAACGUACCCUGCACCUGGAAUUCUCGGGUGCCAA
RNA 2: UGGAGUGUGACAAUGGUGUUUG
DNA 1: GATCGTCGGACTGTAGAACTC
DNA 2: TTGGCACCCGAGAATTCCA
modifications: constant regions annealed to DNA blockers; guide miR-122 5' phosphate
B4: GCATTTTG (ssRNA)
RNA 1: GAGUUCUACAGUCCGACGAUCCCAACGCAUUUUGCACCUGGAAUUCUCGGGUGCCAA
RNA 2: UGGAGUGUGACAAUGGUGUUUG
DNA 1: GATCGTCGGACTGTAGAACTC
DNA 2: TTGGCACCCGAGAATTCCA
modifications: constant regions annealed to DNA blockers; guide miR-122 5' phosphate
B5: ACGCTTTG (ssRNA)
RNA 1: GAGUUCUACAGUCCGACGAUCCCAACACGCUUUGCACCUGGAAUUCUCGGGUGCCAA
RNA 2: UGGAGUGUGACAAUGGUGUUUG
DNA 1: GATCGTCGGACTGTAGAACTC
DNA 2: TTGGCACCCGAGAATTCCA
modifications: constant regions annealed to DNA blockers; guide miR-122 5' phosphate
B6: GTGTTCTA (ssRNA)
RNA 1: GAGUUCUACAGUCCGACGAUCCCAACGUGUUCUACACCUGGAAUUCUCGGGUGCCAA
RNA 2: UGGAGUGUGACAAUGGUGUUUG
DNA 1: GATCGTCGGACTGTAGAACTC
DNA 2: TTGGCACCCGAGAATTCCA
modifications: constant regions annealed to DNA blockers; guide miR-122 5' phosphate
B7: ATATTCTG (ssRNA)
RNA 1: GAGUUCUACAGUCCGACGAUCCCAACAUAUUCUGCACCUGGAAUUCUCGGGUGCCAA
RNA 2: UGGAGUGUGACAAUGGUGUUUG
DNA 1: GATCGTCGGACTGTAGAACTC
DNA 2: TTGGCACCCGAGAATTCCA
modifications: constant regions annealed to DNA blockers; guide miR-122 5' phosphate
B8: GTATCTTG (ssRNA)
RNA 1: GAGUUCUACAGUCCGACGAUCCCAACGUAUCUUGCACCUGGAAUUCUCGGGUGCCAA
RNA 2: UGGAGUGUGACAAUGGUGUUUG
DNA 1: GATCGTCGGACTGTAGAACTC
DNA 2: TTGGCACCCGAGAATTCCA
modifications: constant regions annealed to DNA blockers; guide miR-122 5' phosphate
B9: GCATCCCG (ssRNA)
RNA 1: GAGUUCUACAGUCCGACGAUCCCAACGCAUCCCGCACCUGGAAUUCUCGGGUGCCAA
RNA 2: UGGAGUGUGACAAUGGUGUUUG
DNA 1: GATCGTCGGACTGTAGAACTC
DNA 2: TTGGCACCCGAGAATTCCA
modifications: constant regions annealed to DNA blockers; guide miR-122 5' phosphate
B10: ACGTTTTG (ssRNA)
RNA 1: GAGUUCUACAGUCCGACGAUCCCAACACGUUUUGCACCUGGAAUUCUCGGGUGCCAA
RNA 2: UGGAGUGUGACAAUGGUGUUUG
DNA 1: GATCGTCGGACTGTAGAACTC
DNA 2: TTGGCACCCGAGAATTCCA
modifications: constant regions annealed to DNA blockers; guide miR-122 5' phosphate
B11: GTGTTTCG (ssRNA)
RNA 1: GAGUUCUACAGUCCGACGAUCCCAACGUGUUUCGCACCUGGAAUUCUCGGGUGCCAA
RNA 2: UGGAGUGUGACAAUGGUGUUUG
DNA 1: GATCGTCGGACTGTAGAACTC
DNA 2: TTGGCACCCGAGAATTCCA
modifications: constant regions annealed to DNA blockers; guide miR-122 5' phosphate
B12: GTGTCCCG (ssRNA)
RNA 1: GAGUUCUACAGUCCGACGAUCCCAACGUGUCCCGCACCUGGAAUUCUCGGGUGCCAA
RNA 2: UGGAGUGUGACAAUGGUGUUUG
DNA 1: GATCGTCGGACTGTAGAACTC
DNA 2: TTGGCACCCGAGAATTCCA
modifications: constant regions annealed to DNA blockers; guide miR-122 5' phosphate
B13: GCACTTTG (ssRNA)
RNA 1: GAGUUCUACAGUCCGACGAUCCCAACGCACUUUGCACCUGGAAUUCUCGGGUGCCAA
RNA 2: UGGAGUGUGACAAUGGUGUUUG
DNA 1: GATCGTCGGACTGTAGAACTC
DNA 2: TTGGCACCCGAGAATTCCA
modifications: constant regions annealed to DNA blockers; guide miR-122 5' phosphate
B14: GTACTCTA (ssRNA)
RNA 1: GAGUUCUACAGUCCGACGAUCCCAACGUACUCUACACCUGGAAUUCUCGGGUGCCAA
RNA 2: UGGAGUGUGACAAUGGUGUUUG
DNA 1: GATCGTCGGACTGTAGAACTC
DNA 2: TTGGCACCCGAGAATTCCA
modifications: constant regions annealed to DNA blockers; guide miR-122 5' phosphate
B15: GTATTTCG (ssRNA)
RNA 1: GAGUUCUACAGUCCGACGAUCCCAACGUAUUUCGCACCUGGAAUUCUCGGGUGCCAA
RNA 2: UGGAGUGUGACAAUGGUGUUUG
DNA 1: GATCGTCGGACTGTAGAACTC
DNA 2: TTGGCACCCGAGAATTCCA
modifications: constant regions annealed to DNA blockers; guide miR-122 5' phosphate
B16: GTGTTTTG (ssRNA)
RNA 1: GAGUUCUACAGUCCGACGAUCCCAACGUGUUUUGCACCUGGAAUUCUCGGGUGCCAA
RNA 2: UGGAGUGUGACAAUGGUGUUUG
DNA 1: GATCGTCGGACTGTAGAACTC
DNA 2: TTGGCACCCGAGAATTCCA
modifications: constant regions annealed to DNA blockers; guide miR-122 5' phosphate
B17: GCATCTCG (ssRNA)
RNA 1: GAGUUCUACAGUCCGACGAUCCCAACGCAUCUCGCACCUGGAAUUCUCGGGUGCCAA
RNA 2: UGGAGUGUGACAAUGGUGUUUG
DNA 1: GATCGTCGGACTGTAGAACTC
DNA 2: TTGGCACCCGAGAATTCCA
modifications: constant regions annealed to DNA blockers; guide miR-122 5' phosphate
B18: ACGTTCTG (ssRNA)
RNA 1: GAGUUCUACAGUCCGACGAUCCCAACACGUUCUGCACCUGGAAUUCUCGGGUGCCAA
RNA 2: UGGAGUGUGACAAUGGUGUUUG
DNA 1: GATCGTCGGACTGTAGAACTC
DNA 2: TTGGCACCCGAGAATTCCA
modifications: constant regions annealed to DNA blockers; guide miR-122 5' phosphate
B19: ACGTTTCG (ssRNA)
RNA 1: GAGUUCUACAGUCCGACGAUCCCAACACGUUUCGCACCUGGAAUUCUCGGGUGCCAA
RNA 2: UGGAGUGUGACAAUGGUGUUUG
DNA 1: GATCGTCGGACTGTAGAACTC
DNA 2: TTGGCACCCGAGAATTCCA
modifications: constant regions annealed to DNA blockers; guide miR-122 5' phosphate
B20: GCATTCTG (ssRNA)
RNA 1: GAGUUCUACAGUCCGACGAUCCCAACGCAUUCUGCACCUGGAAUUCUCGGGUGCCAA
RNA 2: UGGAGUGUGACAAUGGUGUUUG
DNA 1: GATCGTCGGACTGTAGAACTC
DNA 2: TTGGCACCCGAGAATTCCA
modifications: constant regions annealed to DNA blockers; guide miR-122 5' phosphate
B21: ACGTCCCG (ssRNA)
RNA 1: GAGUUCUACAGUCCGACGAUCCCAACACGUCCCGCACCUGGAAUUCUCGGGUGCCAA
RNA 2: UGGAGUGUGACAAUGGUGUUUG
DNA 1: GATCGTCGGACTGTAGAACTC
DNA 2: TTGGCACCCGAGAATTCCA
modifications: constant regions annealed to DNA blockers; guide miR-122 5' phosphate
B22: ACGCCCTG (ssRNA)
RNA 1: GAGUUCUACAGUCCGACGAUCCCAACACGCCCUGCACCUGGAAUUCUCGGGUGCCAA
RNA 2: UGGAGUGUGACAAUGGUGUUUG
DNA 1: GATCGTCGGACTGTAGAACTC
DNA 2: TTGGCACCCGAGAATTCCA
modifications: constant regions annealed to DNA blockers; guide miR-122 5' phosphate
B23: ATGCTCTG (ssRNA)
RNA 1: GAGUUCUACAGUCCGACGAUCCCAACAUGCUCUGCACCUGGAAUUCUCGGGUGCCAA
RNA 2: UGGAGUGUGACAAUGGUGUUUG
DNA 1: GATCGTCGGACTGTAGAACTC
DNA 2: TTGGCACCCGAGAATTCCA
modifications: constant regions annealed to DNA blockers; guide miR-122 5' phosphate

target: AGO2 L192P (Homo sapiens, UniProt Q9UKV8 1-859, L192P;S387D;S824A;S828D;S831D;S834A); test: RNA Bind-n-Seq (nitrocellulose filter binding and sequencing); miR-122 guide loaded in AGO2; 60 min incubation; 30 mM Tris pH 8.0, 100 mM potassium acetate, 2 mM magnesium acetate, 0.5 mM TCEP, 0.005% NP-40, 0.01 mg/ml yeast tRNA; 3 nM AGO2-miR-122, 100 nM RNA library; 60; high values mean tight binding; settings: protein: recombinant; tags: His6 (N-terminal, pFastBac HTA)
Sequence (Q9UKV8 whole entry L192P/S387D/S824A/S828D/S831D/S834A): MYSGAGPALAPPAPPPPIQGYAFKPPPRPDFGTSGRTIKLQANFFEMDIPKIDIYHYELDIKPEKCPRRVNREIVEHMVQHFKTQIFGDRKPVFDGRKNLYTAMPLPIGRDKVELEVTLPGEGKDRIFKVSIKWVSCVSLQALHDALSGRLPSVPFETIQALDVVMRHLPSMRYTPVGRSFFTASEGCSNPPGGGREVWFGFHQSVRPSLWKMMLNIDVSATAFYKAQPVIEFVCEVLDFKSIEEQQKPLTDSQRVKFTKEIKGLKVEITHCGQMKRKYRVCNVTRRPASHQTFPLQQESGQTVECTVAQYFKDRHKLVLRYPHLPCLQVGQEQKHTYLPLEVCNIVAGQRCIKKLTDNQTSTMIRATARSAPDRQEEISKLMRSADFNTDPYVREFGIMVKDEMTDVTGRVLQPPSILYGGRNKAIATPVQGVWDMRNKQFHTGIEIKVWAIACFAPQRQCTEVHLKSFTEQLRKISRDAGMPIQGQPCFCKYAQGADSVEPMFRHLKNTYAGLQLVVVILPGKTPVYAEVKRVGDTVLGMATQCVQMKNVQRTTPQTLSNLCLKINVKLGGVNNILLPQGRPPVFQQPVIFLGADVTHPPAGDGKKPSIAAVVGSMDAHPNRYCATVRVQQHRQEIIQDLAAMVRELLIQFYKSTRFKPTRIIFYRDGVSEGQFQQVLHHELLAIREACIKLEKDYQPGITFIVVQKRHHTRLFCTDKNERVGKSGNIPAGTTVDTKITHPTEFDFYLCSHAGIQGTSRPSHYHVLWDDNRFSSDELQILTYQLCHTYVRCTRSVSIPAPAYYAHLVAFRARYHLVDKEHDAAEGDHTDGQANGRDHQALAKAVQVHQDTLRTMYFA
Method in brief: (§1)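 Fold enrichment is each target's read fraction divided by its read fraction in the input library. Sf9 insect cells expressed His-tagged AGO2 from baculovirus; the protein was loaded with a synthetic guide RNA and purified by Ni-NTA and a biotinylated capture oligo. The bound RNA was extracted, reverse-transcribed, barcode-amplified and sequenced on Illumina.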

Binder	binding signal
B1	0.384 fold enrichment over input
B2	0.352 fold enrichment over input
B3	0.344 fold enrichment over input
B4	0.36 fold enrichment over input
B5	0.36 fold enrichment over input
B6	0.435 fold enrichment over input
B7	0.389 fold enrichment over input
B8	0.32 fold enrichment over input
B9	0.376 fold enrichment over input
B10	0.342 fold enrichment over input
B11	0.36 fold enrichment over input
B12	0.344 fold enrichment over input
B13	0.325 fold enrichment over input
B14	0.425 fold enrichment over input
B15	0.381 fold enrichment over input
B16	0.344 fold enrichment over input
B17	0.321 fold enrichment over input
B18	0.334 fold enrichment over input
B19	0.338 fold enrichment over input
B20	0.359 fold enrichment over input
B21	0.332 fold enrichment over input
B22	0.4 fold enrichment over input
B23	0.376 fold enrichment over input

target: AGO2 A367P (Homo sapiens, UniProt Q9UKV8 1-859, A367P;S387D;S824A;S828D;S831D;S834A); test: as above; settings: protein: recombinant; tags: His6 (N-terminal, pFastBac HTA)
Sequence (Q9UKV8 whole entry A367P/S387D/S824A/S828D/S831D/S834A): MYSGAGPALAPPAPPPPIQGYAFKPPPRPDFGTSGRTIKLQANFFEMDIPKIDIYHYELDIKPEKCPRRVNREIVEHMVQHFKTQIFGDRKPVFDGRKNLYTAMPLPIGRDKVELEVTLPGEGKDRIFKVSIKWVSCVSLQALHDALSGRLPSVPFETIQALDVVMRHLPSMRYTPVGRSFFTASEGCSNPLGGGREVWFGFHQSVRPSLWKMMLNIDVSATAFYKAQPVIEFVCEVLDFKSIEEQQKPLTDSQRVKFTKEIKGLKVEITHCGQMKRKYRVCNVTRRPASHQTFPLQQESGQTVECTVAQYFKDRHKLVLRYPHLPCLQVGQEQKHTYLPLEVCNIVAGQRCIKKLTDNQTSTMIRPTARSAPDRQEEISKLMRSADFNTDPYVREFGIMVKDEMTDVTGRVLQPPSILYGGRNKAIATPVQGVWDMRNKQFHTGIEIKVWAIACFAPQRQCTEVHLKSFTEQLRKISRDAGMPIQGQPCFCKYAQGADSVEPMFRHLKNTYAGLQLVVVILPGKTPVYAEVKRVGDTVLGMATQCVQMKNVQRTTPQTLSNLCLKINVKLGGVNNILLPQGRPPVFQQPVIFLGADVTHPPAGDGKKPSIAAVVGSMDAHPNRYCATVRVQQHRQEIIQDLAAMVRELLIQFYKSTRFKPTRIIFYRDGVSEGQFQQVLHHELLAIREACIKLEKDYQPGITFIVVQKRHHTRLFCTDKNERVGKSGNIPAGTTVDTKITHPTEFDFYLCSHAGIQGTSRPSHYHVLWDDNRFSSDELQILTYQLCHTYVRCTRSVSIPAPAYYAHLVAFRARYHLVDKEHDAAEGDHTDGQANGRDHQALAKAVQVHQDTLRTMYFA
Method in brief: as §1

Binder	binding signal
B1	0.131 fold enrichment over input
B2	0.121 fold enrichment over input
B3	0.129 fold enrichment over input
B4	0.127 fold enrichment over input
B5	0.134 fold enrichment over input
B6	0.156 fold enrichment over input
B7	0.137 fold enrichment over input
B8	0.127 fold enrichment over input
B9	0.143 fold enrichment over input
B10	0.136 fold enrichment over input
B11	0.133 fold enrichment over input
B12	0.126 fold enrichment over input
B13	0.126 fold enrichment over input
B14	0.181 fold enrichment over input
B15	0.127 fold enrichment over input
B16	0.129 fold enrichment over input
B17	0.121 fold enrichment over input
B18	0.128 fold enrichment over input
B19	0.13 fold enrichment over input
B20	0.137 fold enrichment over input
B21	0.141 fold enrichment over input
B22	0.147 fold enrichment over input
B23	0.14 fold enrichment over input

target: AGO2 T357M (Homo sapiens, UniProt Q9UKV8 1-859, T357M;S387D;S824A;S828D;S831D;S834A); test: as above; settings: protein: recombinant; tags: His6 (N-terminal, pFastBac HTA)
Sequence (Q9UKV8 whole entry T357M/S387D/S824A/S828D/S831D/S834A): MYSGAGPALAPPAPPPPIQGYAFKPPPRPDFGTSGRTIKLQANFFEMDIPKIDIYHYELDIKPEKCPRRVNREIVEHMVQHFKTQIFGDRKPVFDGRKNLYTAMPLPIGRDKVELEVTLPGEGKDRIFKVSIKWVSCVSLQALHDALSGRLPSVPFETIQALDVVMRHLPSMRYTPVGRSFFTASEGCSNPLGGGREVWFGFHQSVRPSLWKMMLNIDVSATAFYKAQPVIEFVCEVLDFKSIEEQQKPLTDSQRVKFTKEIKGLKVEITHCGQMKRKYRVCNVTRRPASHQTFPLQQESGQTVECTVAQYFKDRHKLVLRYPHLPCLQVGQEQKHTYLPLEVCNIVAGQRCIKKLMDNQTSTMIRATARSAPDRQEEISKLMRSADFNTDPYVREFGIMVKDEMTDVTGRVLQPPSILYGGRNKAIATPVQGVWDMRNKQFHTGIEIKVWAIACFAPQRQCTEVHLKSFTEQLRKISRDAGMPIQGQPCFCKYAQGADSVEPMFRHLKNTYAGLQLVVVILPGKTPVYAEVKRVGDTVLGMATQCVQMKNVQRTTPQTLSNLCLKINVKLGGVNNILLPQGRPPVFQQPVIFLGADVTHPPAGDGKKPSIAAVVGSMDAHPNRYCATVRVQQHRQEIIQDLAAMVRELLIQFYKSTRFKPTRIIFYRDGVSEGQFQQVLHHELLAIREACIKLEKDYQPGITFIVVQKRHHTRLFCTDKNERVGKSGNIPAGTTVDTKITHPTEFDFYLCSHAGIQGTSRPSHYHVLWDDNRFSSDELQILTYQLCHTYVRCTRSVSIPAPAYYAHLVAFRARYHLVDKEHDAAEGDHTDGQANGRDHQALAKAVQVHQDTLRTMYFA
Method in brief: as §1

Binder	binding signal
B1	0.514 fold enrichment over input
B2	0.475 fold enrichment over input
B3	0.483 fold enrichment over input
B4	0.449 fold enrichment over input
B5	0.52 fold enrichment over input
B6	0.531 fold enrichment over input
B7	0.54 fold enrichment over input
B8	0.448 fold enrichment over input
B9	0.478 fold enrichment over input
B10	0.495 fold enrichment over input
B11	0.483 fold enrichment over input
B12	0.447 fold enrichment over input
B13	0.452 fold enrichment over input
B14	0.539 fold enrichment over input
B15	0.515 fold enrichment over input
B16	0.483 fold enrichment over input
B17	0.4 fold enrichment over input
B18	0.445 fold enrichment over input
B19	0.445 fold enrichment over input
B20	0.44 fold enrichment over input
B21	0.443 fold enrichment over input
B22	0.519 fold enrichment over input
B23	0.486 fold enrichment over input
